± gives the standard deviation of the averaged measurements.

One assay concerns Caenorhabditis elegans N2 infected with Nematocida parisii ERTm1. The assay is described as follows: progeny production relative to DMSO uninfected control; higher = more progeny despite microsporidia infection (inhibition of infection with low host toxicity). To be noted: infection time 6 days; 40 µM. On the procedure:
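Bleach-synchronised C. elegans N2 L1 larvae (100 per well) were grown in 96-well plates in K-medium with 5x E. coli OP50 and 15,000 N. parisii spores/uL, plus Pandemic Response Box compound at 100 uM or 40 uM (1% DMSO), for 6 days at 21 C with shaking. Worms were stained with Rose Bengal, scanned on a flatbed scanner and counted with WorMachine. Progeny production is given as % of the DMSO uninfected control (triplicate wells), so higher values mean the compound restores progeny despite infection.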
On to `C=CCN(C(=O)OCc1ccc([N+](=O)[O-])cc1)C1CCN(CC[C@](C)(CN(C)S(=O)(=O)c2ccccc2)c2ccccc2)CC1`, for which the progeny production was 3.88 ± 1.4%.
On the same count and under the same terms, the same measure for `Oc1cc(-c2cccc3ccccc23)[nH]n1`: 2.92 ± 0.16%.
Same read-out and setting: the same measure for `O=C(O)c1ccccc1Sc1ncnc2sc3c(c12)CCC3`: 3.94 ± 1.7%; for `O=C(Nc1nnc(-c2ccccc2)o1)c1ccc(F)cc1`: 5.03 ± 1.8%.
`NC1C2CC3CC(C2)CC1C3` (stereo not given) returned a progeny production of 4.96 ± 2.6%.
With `Nc1nc(C(F)(F)F)cc2c1[nH]c(=O)n2Cc1ccccc1`, the progeny production worked out at 2.69 ± 0.61%.
Same read-out and setting: then `CCc1nc2ccccn2c1C(=O)NCc1ccccc1`, with 6.11 ± 1.7%; and `N=C(N)NCCCCC(=O)Nc1cc(C(F)(F)F)cc(NC(=O)c2cc(C(=O)Nc3cc(C(F)(F)F)cc(NC(=O)CCCCNC(=N)N)c3O[C@@H]3CCNC3)ncn2)c1O[C@@H]1CCNC1`, with 7.1 ± 7.2%; and `CCCCc1ccc(-c2cc(C(=O)O)cc(-c3ccc(Cl)cc3)n2)cc1`, with 5.13 ± 5.7%.
Same read-out and setting: then `CCCNc1ccc(S(=O)(=O)Nc2cc(C)on2)cc1`, with 3.09 ± 1.4%; and `O=C(Nc1ccc(-c2ccccc2)cc1)C1=C(O)C(Cc2ccccc2)OC1=O` (stereo not given), with 5.44 ± 3.9%.
Consider `N#Cc1c(F)c(Cl)c(NCc2ccccc2)c(C#N)c1F`, for which the progeny production is 32.6 ± 17%.
`CC[N+]1(C/C2=C/CCCCCC2)CCC(NC(=O)C2c3cc(Cl)ccc3Oc3ccc(Cl)cc32)CC1` (stereo not given) had a progeny production of 3.01 ± 1.9%.
On the same count and under the same terms, the same measure for `NNC(=O)c1ccncc1`: 12.3 ± 5.7%; for `C[C@@H](O)[C@H](N)C(=O)NS(=O)(=O)c1cccc(-c2ccc3[nH]ncc3c2)c1`: 3.15 ± 1.8%; for `CC(=O)Nc1cc(NS(=O)(=O)c2ccc(Cl)cc2)cc2c(Cl)[nH]nc12`: 5.97 ± 4.1%.
On the same count and under the same terms, the same measure for `O=C(O)c1sccc1S(=O)(=O)n1ccc2cc(Br)ccc21`: 5.86 ± 1.6%; for `CN(C)CCNC(=O)c1cccc2cccnc12`: 5.46 ± 4.5%.
The same measure, in the same setting: the same measure for `C(=C\c1nc2ccccc2[nH]1)/c1ccc2c(c1)OCO2`: 7.35 ± 5.9%.
Consider `Nc1nc(F)nc2c1ncn2[C@H]1O[C@@H](CO)[C@H](O)[C@@H]1O`, for which the progeny production was determined as 2.33 ± 1%.

Still in this assay, the particulars now being: infection time 6 days; 100 µM.
`C=CCN(C(=O)OCc1ccc([N+](=O)[O-])cc1)C1CCN(CC[C@](C)(CN(C)S(=O)(=O)c2ccccc2)c2ccccc2)CC1`: the progeny production was found to be 5.72 ± 2.3%.
The same measure, in the same setting: then `Oc1cc(-c2cccc3ccccc23)[nH]n1`, with 18.4 ± 18%; and `O=C(O)c1ccccc1Sc1ncnc2sc3c(c12)CCC3`, with 25.2 ± 16%.
`O=C(Nc1nnc(-c2ccccc2)o1)c1ccc(F)cc1` came in with a progeny production of 6.37 ± 4.7%.
Take `NC1C2CC3CC(C2)CC1C3` (stereo not given): the progeny production came to 13.2 ± 3.6%.
On the same count and under the same terms, the same measure for `Nc1nc(C(F)(F)F)cc2c1[nH]c(=O)n2Cc1ccccc1`: 17.2 ± 1.5%.
The same measure, in the same setting: then `CCc1nc2ccccn2c1C(=O)NCc1ccccc1`, with 12.8 ± 11%.
Still for that read-out and setting: the same measure for `N=C(N)NCCCCC(=O)Nc1cc(C(F)(F)F)cc(NC(=O)c2cc(C(=O)Nc3cc(C(F)(F)F)cc(NC(=O)CCCCNC(=N)N)c3O[C@@H]3CCNC3)ncn2)c1O[C@@H]1CCNC1`: 3.98 ± 2.8%; for `CCCCc1ccc(-c2cc(C(=O)O)cc(-c3ccc(Cl)cc3)n2)cc1`: 9.87 ± 7.3%.
Compound `CCCNc1ccc(S(=O)(=O)Nc2cc(C)on2)cc1` showed a progeny production of 14 ± 3.8%.
Same read-out and setting: then `O=C(Nc1ccc(-c2ccccc2)cc1)C1=C(O)C(Cc2ccccc2)OC1=O` (stereo not given), with 6.02 ± 4.2%.
With `N#Cc1c(F)c(Cl)c(NCc2ccccc2)c(C#N)c1F`, the progeny production was 15 ± 3.8%.
In the case of `CC[N+]1(C/C2=C/CCCCCC2)CCC(NC(=O)C2c3cc(Cl)ccc3Oc3ccc(Cl)cc32)CC1` (stereo not given), the progeny production is 2.8 ± 2.2%.
The same measure, in the same setting: the same measure for `NNC(=O)c1ccncc1`: 14.7 ± 5.8%; for `C[C@@H](O)[C@H](N)C(=O)NS(=O)(=O)c1cccc(-c2ccc3[nH]ncc3c2)c1`: 20.2 ± 20%.
Same read-out and setting: the same measure for `CC(=O)Nc1cc(NS(=O)(=O)c2ccc(Cl)cc2)cc2c(Cl)[nH]nc12`: 8.68 ± 4%; for `O=C(O)c1sccc1S(=O)(=O)n1ccc2cc(Br)ccc21`: 8.33 ± 1.2%.
Take `CN(C)CCNC(=O)c1cccc2cccnc12`: the progeny production worked out at 14.7 ± 8%.
The same measure, in the same setting: the same measure for `C(=C\c1nc2ccccc2[nH]1)/c1ccc2c(c1)OCO2`: 16.6 ± 18%.
In turn, `Nc1nc(F)nc2c1ncn2[C@H]1O[C@@H](CO)[C@H](O)[C@@H]1O` came in with a progeny production of 4.1 ± 1.2%.

Values taken from the supplement of paper PMC10732440.
